Bioassay records from PubChem BioAssay.
A selection: hits, their analogues and other compounds. The true share with any hit is near 21%.
Pf growth 96h – inhibits malaria parasite growth, 96 h | 6.9% of 320,000 active | AID 504834 | P. falciparum luciferase reporter growth, 96 h | Potency, µM (titrated, usually from 28.7 µM), most hits filed as inhibitors
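Plates of compound plus infected erythrocytes (2% hematocrit, 0.05% parasitemia final) incubate 96 hours, 37 C, 5% CO2. Detection reagent added; reduced luminescence from the parasites' luciferase reporter flags inhibition.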
Pf growth 48h – inhibits P. falciparum growth in the first generation, 48 h. P. falciparum luciferase growth in erythrocytes, 48 h. 5.9% of 310,000 active. AID 504832. Potency, µM (doses to about 28.7 µM), actives largely listed as inhibitors
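Here the parasites carry a stable luciferase gene and grow inside erythrocytes in Albumax-based RPMI medium with compound for one erythrocytic cycle. Activity is scored as loss of luminescent signal.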
CHX counter – counter-screen hit for Shiga toxin inhibitors, cycloheximide; 12% of 300,000 active; cell reporter, cycloheximide protein synthesis inhibition counterscreen; max response, %; in the data active means max response mostly above about 13%, no sharp cut-off; inactive means mostly below about 14%; further: read at 38.3 µM for the half of the compounds with a filed dose
Shiga toxin inh – inhibitors of Shiga toxin in Vero cells. Vero cells, Shiga toxin protein synthesis inhibition reporter. AID 2315. inhibition, % at 38.7 µM. 9.2% of 290,000 active; in the data active means inhibition mostly above about 28%, no sharp cut-off; inactive means mostly below about 43%
Each line names hits and unclear results; the compound was inactive in the other large screens. Unless noted, the call rests on the fitted dose curve; in most records, active means well fitted inhibition curve with a large enough effect; inconclusive means small, poorly fitted or top-dose-only effect, or another doubt; inactive means no such curve, though single readings can be large or run the other way.

CCCCOc1ccc(-c2nc(/C=N/c3nccs3)c(O)o2)cc1	none
COc1ccc(NC(=O)COC(=O)CC2CCCCC2)cc1	none (no result: CHX counter, Shiga toxin inh)
CC(C)=C(NC(=O)c1ccccc1)C(=O)Nc1cccc(C)c1	none
O=C(c1ccc(C#CC2(O)CCCCC2)cc1)N1CCN(Cc2ccccc2)CC1	Pf growth 96h 10.4µM, Pf growth 48h inconclusive
COc1ccc(NC(=O)Cn2cnc3sc(C)c(S(=O)(=O)N4CCOCC4)c3c2=O)cc1Cl	Pf growth 48h inconclusive
O=C(O)CSCC(=O)Nc1ccccc1SCCS(=O)(=O)c1ccc(Cl)cc1	none
CCCCCOc1ccc(C(=O)NCC2(c3ccccc3)CCOCC2)cc1	Pf growth 96h inconclusive, Pf growth 48h 13µM
CC(=O)c1ccc(N2CCN(C(=O)Nc3ccc(C(C)C)cc3)CC2)cc1	Pf growth 48h inconclusive
Cc1cccn2c(=O)c3cc(C(=O)NCCN4CCOCC4)c(=N)n(CCN4CCOCC4)c3nc12	Pf growth 48h inconclusive
Cc1ccc(C2CC(c3ccccc3)=NN2C(=O)CSc2nnc(-c3ccncc3)n2C)o1 (configuration not stated)	Pf growth 96h inconclusive, Pf growth 48h inconclusive
O=C(c1ccc2ccccc2n1)N1CCN(c2ccccc2O)CC1	Pf growth 96h 13.1µM, Pf growth 48h inconclusive, CHX counter 52.3, Shiga toxin inh 88.4
Cc1ccc(-n2cc(C(=O)c3cc(Cl)ccc3O)cc(C#N)c2=O)cc1	Pf growth 96h inconclusive, Pf growth 48h 3.3µM
COc1cc(/C=N/NC(=O)c2ccncc2)ccc1OCCN1CCCCC1	CHX counter 35, Shiga toxin inh active
CC(C)NC(=O)CN(Cc1ccc(F)cc1)C(=O)CCC(=O)Nc1nccs1	Pf growth 48h inconclusive
O=C(CN1CCCCCC1)N/N=C/c1ccc(Cl)c(Cl)c1	Pf growth 96h inconclusive, CHX counter 29
Cc1ccc(OCC(=O)Nc2cc(-c3nn4c(C)nnc4s3)ccc2C)cc1	Pf growth 96h 7.38µM, Pf growth 48h inconclusive
CCN(CCn1cccn1)C(=O)CCc1nnc(CCCc2ccccc2)o1	CHX counter 36, Shiga toxin inh 99
N#C/C(=C\c1cn(-c2ccccc2)nc1-c1cc2ccccc2o1)c1nc2ccccc2[nH]1	Pf growth 96h 0.657µM, Pf growth 48h 1.04µM, CHX counter 46.1, Shiga toxin inh 120.6
Cc1ccc2nc(NCc3ccccc3)[nH]c2c1	Pf growth 96h 1.2µM, Pf growth 48h inconclusive, CHX counter 34, Shiga toxin inh 91
CSCCC(=O)N1CCC(n2nccc2NC(=O)c2ccc3c(c2)OCO3)CC1	CHX counter 54, Shiga toxin inh 65
Cc1ccccc1Cn1nnc(-c2ccc(F)cc2)n1	CHX counter 19, Shiga toxin inh 30
CCC(C)C(NC(=O)C1CCC(C)CC1)C(=O)NC1CCN(Cc2ccccc2)CC1 (configuration not stated)	Pf growth 96h inconclusive
O=C(NNC(=S)NCc1ccccc1)c1cccnc1	Pf growth 96h 2.1µM, Pf growth 48h inconclusive
CC(C)OC(=O)CC12CN3CC(CC(=O)OC(C)C)(CN(C1)C(=O)c1ccccc1C3=O)C2=O	none
Cc1ccc(Sc2ncccc2COC(=O)Nc2c(C)cccc2C)cc1	Pf growth 96h 7.38µM, Pf growth 48h inconclusive
O=C(N/N=C/c1cc(Br)cc(Br)c1O)c1cccc(S(=O)(=O)N2CCOCC2)c1	Pf growth 96h inconclusive, Pf growth 48h inconclusive
CCN(c1ccccc1)S(=O)(=O)c1ccc(NN)nc1	Pf growth 96h inconclusive, Pf growth 48h 13.1µM (no result: CHX counter, Shiga toxin inh)
CC(C)(C)c1ccc(OC(=O)c2ccc3nsnc3c2)cc1	Pf growth 96h inconclusive (no result: Pf growth 48h)
O=C(CCc1nnc(-c2ccccc2)o1)NCC1CCN(C2CCCC2)CC1	none
CCOc1ccccc1NC(=S)Nc1ccccc1F	Pf growth 96h 13µM
Cc1ccc(C)c(N(C)C(=O)c2cc3c(=O)[nH]c4ccc(C)cc4c3s2)c1	Pf growth 96h inconclusive, Pf growth 48h 10µM
CCOC(=O)Nc1nnc(CCc2ccccc2)s1	none (no result: Pf growth 96h)
CCOc1ccc(-c2nc(CSCC(=O)NCC3CCCO3)c(C)o2)cc1 (configuration not stated)	Pf growth 96h 13.1µM
Cn1c(=O)c2c(nc(SCCOc3ccc4ccc(=O)oc4c3)n2C)n(C)c1=O	Pf growth 96h 13µM
CC(=O)Oc1ccc(N(C(C)=O)S(=O)(=O)c2ccc3ccccc3c2)cc1	none
OC(c1cc(-c2ccc(C(F)(F)F)cc2)nc(C(F)(F)F)c1)C1CCCCN1 (configuration not stated)	Pf growth 96h 0.0083µM, Pf growth 48h 0.104µM
Cc1cc(=O)n2nc(N3CCCC(C(=O)Nc4ccc(C)c(C)c4)C3)sc2n1 (configuration not stated)	Pf growth 96h inconclusive
CN(C)c1ccc(C(=O)N/N=C/c2ccccn2)cc1	Pf growth 96h 9.3µM, CHX counter 58, Shiga toxin inh 75
CCOC(=O)C1(Cc2ccc(OC)cc2)CCN(C(=O)[C@@H]2CCCN2C(C)=O)CC1	none
CN(C)/C=C/C(=O)c1ccc(-n2cccc2)cc1	CHX counter 30, Shiga toxin inh 75
CCCC(=O)Nc1cc2c3c(c1)C(C)C(=O)N3CCC2 (configuration not stated)	none
COc1ccccc1C1CCN(C(=O)c2ccc(Cl)cc2)CC1	Pf growth 48h inconclusive
CC(C)CN1C(=O)NC(NC(=O)c2cccs2)(C(F)(F)F)C1=O (configuration not stated)	Pf growth 48h 2.33µM
CCOC(=O)c1cc(-c2ccc(N3CCOCC3)cc2)nn1-c1ccccc1	Pf growth 96h inconclusive, Pf growth 48h inconclusive
O=C(CC(Nc1ccc(F)cc1)c1ccccc1)c1ccccc1 (configuration not stated)	CHX counter 31, Shiga toxin inh 91
Cc1cccnc1NC(=O)Cn1nc([N+](=O)[O-])cc1C	Pf growth 96h inconclusive, Pf growth 48h inconclusive
Cc1cc(NC(=O)CSCC(=O)N(C)Cc2ccc(Cl)cc2Cl)no1	none (no result: CHX counter, Shiga toxin inh)
Cc1cc(NC(=O)NCc2ccccc2)c(=O)n(Cc2ccccc2F)c1	Pf growth 96h inconclusive
Cc1ccc(OCC(=O)Nc2cc(NC(=O)COc3ccc(C)c(C)c3)cc(C(=O)O)c2)cc1C	none
O=C(NNC(=S)NC(=O)c1ccc(F)cc1)c1cccnc1	Pf growth 48h inconclusive
CCOc1ccc2cc(C#N)c(SCC(=O)N3CCC(C)CC3)nc2c1	Pf growth 48h 9.3µM
CCOC(=O)c1[nH]ncc1CN1CCN(Cc2ccccc2)C(CCO)C1 (configuration not stated)	none
CCOc1nc(C)ccc1-c1noc(-c2ccccc2OC)n1	CHX counter 24
Cc1c(CN2CCCC(C(=O)Nc3cccc(-n4cccn4)c3)C2)cnn1C (configuration not stated)	Pf growth 96h 13µM
COc1ccc(-c2cc(C(=O)Nc3cc(C)on3)no2)cc1	Pf growth 96h inconclusive
COc1ccc(/C=C/C(=O)NCc2cn(C)nc2C)cc1COc1ccc(Br)cc1	Pf growth 96h inconclusive, Pf growth 48h 3.7µM
COc1ccc2cc(CN(CC3CCCO3)C(=O)Nc3ccccc3)c(=O)[nH]c2c1 (configuration not stated)	Pf growth 48h inconclusive
COc1ccc(-c2csc(NC(=O)CSc3n[nH]c(N)n3)n2)cc1	none
CCOc1ccc(N2CC(C(=O)Nc3ccccc3C(=O)NC3CC3)CC2=O)cc1 (configuration not stated)	none
CC(=O)c1ccc(NCC2COc3ccccc3O2)c([N+](=O)[O-])c1 (configuration not stated)	CHX counter 31, Shiga toxin inh 57
O=C(COc1ccccc1F)N1CCCc2ccccc21	CHX counter 22.4 (no result: Shiga toxin inh)
CCOc1ccc(N2C(=O)C(Cl)=C(Nc3ccccc3O)C2=O)cc1	CHX counter 37.3, Shiga toxin inh 96.6 (no result: Pf growth 48h)
Cc1ccc(NC(=O)C2CCN(C(=O)[C@@H]3Cc4ccccc4CN3)CC2)cc1	CHX counter 24.4, Shiga toxin inh 63.1
